Inconclusive results are not listed. Activity calls are given as the source filed them. Calls come from the whole dose curve; as a rule, active = well fitted inhibition curve with a large enough effect; inconclusive = small, poorly fitted or top-dose-only effect, or effect the other way; inactive = no such curve, though single readings can be large or run the other way.
Experiment: High Content Assay for Compounds that inhibit the Assembly of the Perinucleolar Compartment: DNA Intercalation/PicoGreen Displacement Assay
Description: High Content Assay for Compounds that inhibit the Assembly of the Perinucleolar Compartment
NIH Chemical Genomics Center [NCGC]
NIH Molecular Libraries Probe Centers Network [MLPCN]
Assay Submitter (PI): Sui Huang, Northwestern University, Feinberg School of Medicine, Cell and Molecular Biology, Chicago, Illinois.
The perinucleolar compartment (PNC) is a non-membrane-bound nuclear subdomain that is associated with but structurally distinct from the nucleolus. The PNC is a heritable trait, in which the number of PNCs per cell in daughter cells often mimics that of their mother cells. The PNC is heterogeneous in shape, is stable through interphase, disassembles during mitosis, and reassembles in early G1. […]
Therefore, we conducted a DNA intercalation/displacement assay on the lead candidates in order to exclude compounds with this mechanism of action. […] Compounds which displace the dye will decrease fluorescence intensity and were considered DNA intercalators/displacers. In order to rule out potential fluorescence artifacts, a measurement of compound plus DNA only was also calculated. […]
4. A baseline signal was measured using an Envision PMT based plate reader using a 488 nm excitation filter and a 520 nm emission filter. […]
6. Plates were incubated at 37 C for 10 minutes prior to being read on the envision plate reader. […]

## Cc1c2ccncc2c(C)c2c1[nH]c1ccccc12
  outcome: inactive

## CCC(=NCc1cc(OC)cc(OC)c1)c1c(O)n(C)c(=O)n(C)c1=O
  outcome: inactive

Reference: PubChem BioAssay AID2734 (National Center for Advancing Translational Sciences (NCATS), 2010)
